From PubChem BioAssay (EPA / NIEHS) come the findings set out here.

Active and inactive are the calls of the source. Rule for the calls: active = hit-call score of the fitted dose curve at least 0.9, where 1 is the maximum; inactive = score below 0.9.

Settings in all cases: mRNA level, 48 h; actives raise or lower the signal
Read-out in experiment [1]: Apolipoprotein A-V (APOA5) gene, APOA5 (gene 116519)
Briefly: LTEA_HepaRG_APOA5: Life Technologies and Expression Analysis (LTEA) Assay for Apolipoprotein A-V (APOA5) gene using HepaRG (AID 2283474). The method in brief:
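APOA5 transcript levels were quantified by qRT-PCR, normalized to three housekeeping genes, after 48 h chemical treatment of HepaRG cells (8 points, 100 uM maximum, half-log steps, 0.5% DMSO). Curves fitted in both directions against vehicle.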

Read-out in experiment [2]: Apoptosis regulator Bcl-2 (Homo sapiens) (UniProt P10415)
Briefly: LTEA_HepaRG_BCL2: Life Technologies and Expression Analysis (LTEA) Assay for Bcl-2 gene using HepaRG (AID 2283475). The method in brief:
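Differentiated human HepaRG cells in serum-free induction medium exposed 48 h, in duplicate, to 8-point half-log series from 100 uM in 0.5% DMSO. BCL2 mRNA by qRT-PCR (TaqMan/Fluidigm), normalized to ACTB, GAPDH, POLR2A; bidirectional fit against DMSO.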

Read-out in experiment [3]: Bcl-2 (BID) gene, BID (gene 637)
The experiment can be described thus: LTEA_HepaRG_BID: Life Technologies and Expression Analysis (LTEA) Assay for Bcl-2 (BID) gene using HepaRG (AID 2283476). The method in brief:
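Gene expression by qRT-PCR in HepaRG cells after 48 h exposure, duplicate wells, eight half-log concentrations topping at 100 uM in 0.5% DMSO. Normalized to ACTB, GAPDH, POLR2A; bidirectional fitting relative to DMSO.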

Read-out in another experiment: Caspase-3 (Homo sapiens) (UniProt P42574)
Briefly: LTEA_HepaRG_CASP3: Life Technologies and Expression Analysis (LTEA) Assay for cysteine-aspartic acid protease (CASP3) using HepaRG (AID 2283477). The method in brief:
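Expression of CASP3 was quantified by TaqMan qRT-PCR against three housekeeping genes (ACTB, GAPDH, POLR2A), bidirectionally versus 0.5% DMSO. HepaRG cultures received compounds in duplicate, top 100 uM with half-log steps, for 48 h in serum-free induction medium.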

Read-out in experiment [4]: Cytochrome P450 (CYP24A1), CYP24A1 (gene 1591)
Briefly: LTEA_HepaRG_CYP24A1: Life Technologies and Expression Analysis (LTEA) Assay for Cytochrome P450 (CYP24A1) using HepaRG (AID 2283478). The method in brief:
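mRNA of CYP24A1 quantified by TaqMan qRT-PCR (ACTB/GAPDH/POLR2A normalization) after 48 h chemical exposure of HepaRG cells, top concentration 100 uM, half-log steps, 0.5% DMSO vehicle, duplicates. Curves fitted bidirectionally against DMSO baseline.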

Read-out in experiment [5]: Cytochrome P450 (CYP1A2), CYP1A2 (gene 1544)
Briefly: LTEA_HepaRG_CYP1A2: Life Technologies and Expression Analysis (LTEA) Assay for Cytochrome P450 (CYP1A2) using HepaRG (AID 2283479). An outline of the steps: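 CYP1A2 transcript measured by TaqMan qRT-PCR against three housekeeping genes after 48-hour chemical exposure of HepaRG cells. Eight-point half-log series topping at 100 uM in 0.5% DMSO, duplicates; gain or loss fitted relative to vehicle.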

Read-out in experiment [6]: cysteine-aspartic acid protease (CASP8), CASP8 (gene 841)
The experiment can be described thus: LTEA_HepaRG_CASP8: Life Technologies and Expression Analysis (LTEA) Assay for cysteine-aspartic acid protease (CASP8) using HepaRG (AID 2283480). The method in brief: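 HepaRG, 48 h exposure, duplicate wells; 8 conc, half-log from 100 uM, 0.5% DMSO. Serum-free induction medium. CASP8 mRNA by TaqMan qRT-PCR, norm. ACTB/GAPDH/POLR2A; gain/loss fitted vs DMSO.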

Read-out in experiment [7]: Cytochrome P450 (CYP2B6), CYP2B6 (gene 1555)
Briefly: LTEA_HepaRG_CYP2B6: Life Technologies and Expression Analysis (LTEA) Assay for Cytochrome P450 (CYP2B6) using HepaRG (AID 2283481). The method in brief: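 CYP2B6 transcript level quantified by qRT-PCR against three housekeeping genes, fitted bidirectionally relative to DMSO. HepaRG cultures received chemicals for 48 h, 8-point half-log series from 100 uM in 0.5% DMSO, duplicate wells, serum-free induction medium.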

Read-out in experiment [8]: Cytochrome P450 2C19 (Homo sapiens) (UniProt P33261)
The experiment can be described thus: LTEA_HepaRG_CYP2C19: Life Technologies and Expression Analysis (LTEA) Assay for CYP2C19 using HepaRG (AID 2283482). The method in brief: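 CYP2C19 transcript levels by qRT-PCR, normalized to three housekeeping genes, in HepaRG cells after 48 h chemical exposure. Eight-point half-log series topping at 100 uM, 0.5% DMSO vehicle. Increases and decreases both fitted against DMSO.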

Read-out in another experiment: CYP2C8 (gene 1558)
The experiment can be described thus: LTEA_HepaRG_CYP2C8: Life Technologies and Expression Analysis (LTEA) Assay for CYP2C8 using HepaRG (AID 2283483). The method in brief:
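CYP2C8 mRNA induction or loss, by qRT-PCR normalized to ACTB/GAPDH/POLR2A, is read in HepaRG cells after 48 h treatment. Concentrations run from 100 uM down in half-log dilutions, with 0.5% DMSO as vehicle and baseline.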

Read-out in a further experiment: CYP2C9 (gene 1559)
Briefly: LTEA_HepaRG_CYP2C9: Life Technologies and Expression Analysis (LTEA) Assay for CYP2C9 using HepaRG (AID 2283484). An outline of the steps: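 Cells plated 48 h, switched to serum-free induction medium, then treated in duplicate for 48 h at eight concentrations (max 100 uM, 0.5% DMSO). RNA then analysed by qRT-PCR for CYP2C9; curves fitted in both directions relative to DMSO.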

Read-out in the next experiment: CYP2E1 (gene 1571)
Briefly: LTEA_HepaRG_CYP2E1: Life Technologies and Expression Analysis (LTEA) Assay for CYP2E1 using HepaRG (AID 2283485). An outline of the steps:
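HepaRG cells, plated 48 h, then exposed 48 h in serum-free induction medium to eight half-log concentrations from 100 uM in 0.5% DMSO, duplicate. CYP2E1 mRNA by qRT-PCR, normalized to ACTB/GAPDH/POLR2A; bidirectional fit versus DMSO.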

Read-out in another experiment: CYP4A11 (gene 1579)
The experiment can be described thus: LTEA_HepaRG_CYP4A11: Life Technologies and Expression Analysis (LTEA) Assay for CYP4A11 using HepaRG (AID 2283486). The method in brief:
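Readout is CYP4A11 transcript level by qRT-PCR, normalized to three housekeeping genes and fitted bidirectionally against 0.5% DMSO. Human HepaRG cells were treated 48 h, in duplicate, with an 8-point half-log series topping at 100 uM.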

Read-out in experiment [9]: Cytochrome P450 3A4 (Homo sapiens) (UniProt P08684)
The experiment can be described thus: LTEA_HepaRG_CYP3A4: Life Technologies and Expression Analysis (LTEA) Assay for CYP3A4 using HepaRG (AID 2283487). The method in brief: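 In a human hepatic line (HepaRG), duplicate wells were treated 48 h with up to 100 uM chemical in half-log dilutions. Endpoint: CYP3A4 mRNA induction or loss relative to 0.5% DMSO vehicle, by qRT-PCR.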

Read-out in experiment [10]: DNA damage-inducible transcript 3 (DDIT3), DDIT3 (gene 1649)
Briefly: LTEA_HepaRG_DDIT3: Life Technologies and Expression Analysis (LTEA) Assay for DNA damage-inducible transcript 3 (DDIT3) using HepaRG (AID 2283488). The method in brief:
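HepaRG cells, 48 h after plating, exposed 48 h in serum-free induction medium to 8 half-log concentrations up to 100 uM in 0.5% DMSO, in duplicate. DDIT3 mRNA measured by TaqMan qRT-PCR, normalized to ACTB, GAPDH and POLR2A. Fitted bidirectionally against DMSO.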

Read-out in experiment [11]: Pro-epidermal growth factor (Homo sapiens) (UniProt P01133)
Briefly: LTEA_HepaRG_EGF: Life Technologies and Expression Analysis (LTEA) Assay for Epidermal growth factor (EGF) using HepaRG (AID 2283489). An outline of the steps:
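EGF transcript measured by Fluidigm TaqMan qRT-PCR with three housekeeping genes for normalization, 48 h after dosing HepaRG cultures in duplicate (top 100 uM, half-log steps, 0.5% DMSO vehicle). Gain or loss relative to DMSO fitted.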

Read-out in experiment [12]: Early growth response protein 1 (EGR1) transcription factor, EGR1 (gene 1958)
The experiment can be described thus: LTEA_HepaRG_EGR1: Life Technologies and Expression Analysis (LTEA) Assay for Early growth response protein 1 (EGR1) transcription factor using HepaRG (AID 2283490). The method in brief: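 Read-out is EGR1 mRNA level by qRT-PCR, normalized to three housekeeping genes and analysed for gain or loss of signal against 0.5% DMSO. Source cells: human HepaRG, treated 48 h at up to 100 uM in half-log dilutions.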

Read-out in experiment [13]: Ezrin (EZR), EZR (gene 7430)
The experiment can be described thus: LTEA_HepaRG_EZR: Life Technologies and Expression Analysis (LTEA) Assay for Ezrin (EZR) using HepaRG (AID 2283491). An outline of the steps:
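Gain or loss of EZR mRNA is scored relative to 0.5% DMSO in human HepaRG cultures treated 48 h with test chemicals in duplicate, eight half-log concentrations from 100 uM.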

Read-out in experiment [14]: Cytochrome P450 3A7 (Homo sapiens) (UniProt P24462)
Briefly: LTEA_HepaRG_CYP3A7: Life Technologies and Expression Analysis (LTEA) Assay for CYP3A7 using HepaRG (AID 2283492). The method in brief: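 CYP3A7 transcript measured by qRT-PCR (ACTB, GAPDH, POLR2A normalization) after 48 h chemical exposure of HepaRG cells in duplicate. Eight half-log concentrations, maximum 100 uM, 0.5% DMSO vehicle; bidirectional curve fitting against DMSO baseline.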

Sequence of Cytochrome P450 3A7 (Homo sapiens) (P24462 whole entry, looked up): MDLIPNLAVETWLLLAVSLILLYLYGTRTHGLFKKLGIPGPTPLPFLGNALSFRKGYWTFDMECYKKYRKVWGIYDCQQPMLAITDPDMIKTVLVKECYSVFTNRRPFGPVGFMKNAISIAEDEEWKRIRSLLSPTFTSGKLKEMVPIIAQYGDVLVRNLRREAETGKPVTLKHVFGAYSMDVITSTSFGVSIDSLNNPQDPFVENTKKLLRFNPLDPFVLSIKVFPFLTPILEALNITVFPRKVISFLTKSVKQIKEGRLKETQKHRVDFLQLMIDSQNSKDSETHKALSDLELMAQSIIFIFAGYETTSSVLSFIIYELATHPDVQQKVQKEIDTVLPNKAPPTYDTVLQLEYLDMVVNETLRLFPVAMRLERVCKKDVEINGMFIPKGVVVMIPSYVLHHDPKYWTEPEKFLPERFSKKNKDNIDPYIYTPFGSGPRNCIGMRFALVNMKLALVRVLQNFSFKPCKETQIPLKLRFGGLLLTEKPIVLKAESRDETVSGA
Sequence of Apoptosis regulator Bcl-2 (Homo sapiens) (P10415 whole entry, looked up): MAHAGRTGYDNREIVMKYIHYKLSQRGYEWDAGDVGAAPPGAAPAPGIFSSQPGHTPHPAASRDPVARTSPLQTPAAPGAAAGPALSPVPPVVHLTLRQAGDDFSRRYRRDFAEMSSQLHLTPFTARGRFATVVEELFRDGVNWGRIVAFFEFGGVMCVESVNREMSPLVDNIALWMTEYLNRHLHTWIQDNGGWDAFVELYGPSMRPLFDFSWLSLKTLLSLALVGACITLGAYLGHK
Sequence of Cytochrome P450 2C19 (Homo sapiens) (P33261 whole entry, looked up): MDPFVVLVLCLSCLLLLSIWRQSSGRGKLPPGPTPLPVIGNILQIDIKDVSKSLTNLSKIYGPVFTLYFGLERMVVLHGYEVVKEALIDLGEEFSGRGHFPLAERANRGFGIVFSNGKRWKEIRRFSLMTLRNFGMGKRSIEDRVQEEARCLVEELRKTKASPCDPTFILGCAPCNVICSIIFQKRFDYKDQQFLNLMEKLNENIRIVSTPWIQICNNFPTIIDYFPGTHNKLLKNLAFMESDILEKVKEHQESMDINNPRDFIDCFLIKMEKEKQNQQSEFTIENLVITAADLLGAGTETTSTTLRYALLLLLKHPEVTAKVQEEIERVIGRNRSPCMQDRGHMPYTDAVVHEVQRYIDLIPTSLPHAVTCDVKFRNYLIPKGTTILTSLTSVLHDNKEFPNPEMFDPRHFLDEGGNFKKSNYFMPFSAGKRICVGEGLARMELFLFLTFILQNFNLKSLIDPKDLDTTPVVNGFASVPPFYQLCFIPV
Sequence of Cytochrome P450 3A4 (Homo sapiens) (P08684 whole entry, looked up): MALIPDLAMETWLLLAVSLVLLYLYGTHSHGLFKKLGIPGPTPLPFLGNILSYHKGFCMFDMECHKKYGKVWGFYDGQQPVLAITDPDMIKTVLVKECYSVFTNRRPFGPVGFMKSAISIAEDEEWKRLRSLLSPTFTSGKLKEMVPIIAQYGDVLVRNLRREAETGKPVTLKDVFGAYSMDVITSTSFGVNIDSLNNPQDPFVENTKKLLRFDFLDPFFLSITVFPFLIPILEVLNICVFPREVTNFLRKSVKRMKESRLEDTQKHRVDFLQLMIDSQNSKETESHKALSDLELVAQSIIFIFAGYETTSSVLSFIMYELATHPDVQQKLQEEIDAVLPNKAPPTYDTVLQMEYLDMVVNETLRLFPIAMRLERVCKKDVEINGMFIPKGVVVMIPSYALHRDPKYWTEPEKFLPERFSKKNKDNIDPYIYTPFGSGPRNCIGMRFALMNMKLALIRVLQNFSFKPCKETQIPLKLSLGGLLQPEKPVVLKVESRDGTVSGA
Sequence of Caspase-3 (Homo sapiens) (P42574 whole entry, looked up): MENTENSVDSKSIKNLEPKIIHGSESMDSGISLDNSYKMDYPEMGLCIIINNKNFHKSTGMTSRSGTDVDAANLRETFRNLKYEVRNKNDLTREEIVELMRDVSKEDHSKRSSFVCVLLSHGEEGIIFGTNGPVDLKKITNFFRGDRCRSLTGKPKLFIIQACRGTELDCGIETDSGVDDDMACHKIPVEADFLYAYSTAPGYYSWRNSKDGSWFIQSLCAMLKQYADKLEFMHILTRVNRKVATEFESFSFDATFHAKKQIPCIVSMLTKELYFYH

Take `CCCCCCCCCCCCc1ccccc1`: the molecule was called inactive (in experiment [1]; in [2]; in [3]; with Caspase-3 (Homo sapiens); in [4]; in experiment [5]). Further, the result (in experiment [6]; in experiment [7]; in experiment [8]; with CYP2C8 (gene 1558); in the experiment with CYP2C9 (gene 1559); with CYP2E1 (gene 1571)) was inactive. Further, the call (in the experiment with CYP4A11 (gene 1579); in experiment [9]; in experiment [10]; in [11]; in experiment [12]; in [13]) was inactive. In addition, the molecule was classed as inactive in [14].
On to `CCc1cc(SCc2sc(-c3ccc(C(F)(F)F)cc3)nc2CN2CCN(c3ccc(OC)cc3)CC2)ccc1OCC(=O)O`, for which the result (in [1]; with Caspase-3 (Homo sapiens); in [4]; in [5]; in the experiment with CYP2C8 (gene 1558); in experiment [11]) was inactive. Moreover, the AC50 is 8.96 µM (active) in [2]; 0.206 µM (active) in [3]; 15.8 µM (active) in experiment [6]; 7.48 µM (active) in experiment [7]; 7.52 µM (active) in experiment [8]; 76.6 µM (active) with CYP2C9 (gene 1559). The AC50 in the experiment with CYP2E1 (gene 1571) is 75.4 µM (active); with CYP4A11 (gene 1579) it was 74.7 µM (active); in [9], 7.66 µM (active); in [10], 3.85 µM (active); in experiment [12], 51.9 µM (active); in [13] it was 94.3 µM (active). The AC50 in experiment [14] was 8.73 µM (active).
Regarding `C[C@](N)(Cc1ccc(O)c(O)c1)C(=O)O`, the outcome (in [1]; in experiment [2]; in experiment [3]; with Caspase-3 (Homo sapiens); in [4]; in experiment [5]) was inactive. In addition, the outcome (in [6]; in [7]; in experiment [8]; in the experiment with CYP2C8 (gene 1558); with CYP2C9 (gene 1559); with CYP2E1 (gene 1571)) was inactive. Moreover, the result (with CYP4A11 (gene 1579); in experiment [9]; in [10]; in experiment [11]; in [12]; in [13]) was inactive. Further, the call in [14] was inactive.
